# In the supplement of paper PMC4466140:
# Experiments:
# Test in all cases: SPOT peptide array binding signal intensity (averaged, normalized) (arbitrary units (background-subtracted, floor 0; scale differs between SH3 domains)); higher = stronger binding of the SH3 domain to the peptide
# AgAbp1 = molecular target: AgAbp1
# How it was run: (§1)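 SH3 domains from four yeast species were expressed as GST fusions in E. coli BL21(DE3) and purified on glutathione Sepharose. Each was incubated at 10 μg/ml overnight at 4°C in TBS-based blocking buffer on cellulose membranes bearing synthetic 15-mer peptides, in which serines replaced cysteines. Bound protein was detected with anti-GST antibody, an HRP anti-mouse secondary and luminol, then imaged and quantified with Genespotter. The binding signal is the normalized, background-subtracted spot intensity averaged over replicates, in arbitrary units that are not the same from one domain to another.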
# AgBbc1 = molecular target: AgBbc1
# How it was run: as §1
# AgBem1-D1 = molecular target: AgBem1-D1
# How it was run: as §1
# AgBzz1-D1 = molecular target: AgBzz1-D1
# How it was run: as §1
# AgBzz1-D2 = molecular target: AgBzz1-D2
# How it was run: as §1
# AgCyk3 = molecular target: AgCyk3
# How it was run: as §1
# AgFus1 = molecular target: AgFus1
# How it was run: as §1
# AgHof1 = molecular target: AgHof1
# How it was run: as §1
# AgHse1 = molecular target: AgHse1
# How it was run: as §1
# AgLsb1 = molecular target: AgLsb1
# How it was run: as §1
# AgLsb4 = molecular target: AgLsb4
# How it was run: as §1
# AgMyo5 = molecular target: AgMyo5
# How it was run: as §1
# AgNbp2 = molecular target: AgNbp2
# How it was run: as §1
# AgRvs167 = molecular target: AgRvs167
# How it was run: as §1
# AgSho1 = molecular target: AgSho1
# How it was run: as §1
# AgSla1-D1-D2 = molecular target: AgSla1-D1-D2
# How it was run: as §1
# AgSla1-D3 = molecular target: AgSla1-D3
# How it was run: as §1
# CaAbp1-D1 = molecular target: CaAbp1-D1
# How it was run: as §1
# CaAbp1-D2 = molecular target: CaAbp1-D2
# How it was run: as §1
# CaBbc1 = molecular target: CaBbc1
# How it was run: as §1
# CaBem1-D1 = molecular target: CaBem1-D1
# How it was run: as §1
# CaBzz1-D1 = molecular target: CaBzz1-D1
# How it was run: as §1
# CaBzz1-D2 = molecular target: CaBzz1-D2
# How it was run: as §1
# CaCyk3 = molecular target: CaCyk3
# How it was run: as §1
# CaFus1 = molecular target: CaFus1
# How it was run: as §1
# CaHof1 = molecular target: CaHof1
# How it was run: as §1
# CaHse1 = molecular target: CaHse1
# How it was run: as §1
# CaLsb1 = molecular target: CaLsb1
# How it was run: as §1
# CaLsb4 = molecular target: CaLsb4
# How it was run: as §1
# CaMyo5 = molecular target: CaMyo5
# How it was run: as §1
# CaNbp2 = molecular target: CaNbp2
# How it was run: as §1
# CaRvs167 = molecular target: CaRvs167
# How it was run: as §1
# CaRvs167-3 = molecular target: CaRvs167-3
# How it was run: as §1
# CaSho1 = molecular target: CaSho1
# How it was run: as §1
# CaSla1-D1-D2 = molecular target: CaSla1-D1-D2
# How it was run: as §1
# CaSla1-D3 = molecular target: CaSla1-D3
# How it was run: as §1
# ScAbp1 = molecular target: ScAbp1
# How it was run: as §1
# ScBbc1 = molecular target: ScBbc1
# How it was run: as §1
# ScBem1-D1 = molecular target: ScBem1-D1
# How it was run: as §1
# ScBzz1-D1 = molecular target: ScBzz1-D1
# How it was run: as §1
# ScBzz1-D2 = molecular target: ScBzz1-D2
# How it was run: as §1
# ScCyk3 = molecular target: ScCyk3
# How it was run: as §1
# ScFus1 = molecular target: ScFus1
# How it was run: as §1
# ScHof1 = molecular target: ScHof1
# How it was run: as §1
# ScHse1 = molecular target: ScHse1
# How it was run: as §1
# ScLsb1 = molecular target: ScLsb1
# How it was run: as §1
# ScLsb2 = molecular target: ScLsb2
# How it was run: as §1
# ScLsb3 = molecular target: ScLsb3
# How it was run: as §1
# ScLsb4 = molecular target: ScLsb4
# How it was run: as §1
# ScMyo3 = molecular target: ScMyo3
# How it was run: as §1
# ScMyo5 = molecular target: ScMyo5
# How it was run: as §1
# ScNbp2 = molecular target: ScNbp2
# How it was run: as §1
# ScPex13 = molecular target: ScPex13
# How it was run: as §1
# ScRvs167 = molecular target: ScRvs167
# How it was run: as §1
# ScSho1 = molecular target: ScSho1
# How it was run: as §1
# ScSla1-D1-D2 = molecular target: ScSla1-D1-D2
# How it was run: as §1
# ScSla1-D3 = molecular target: ScSla1-D3
# How it was run: as §1
# SpAbp1-D1 = molecular target: SpAbp1-D1
# How it was run: as §1
# SpBbc1 = molecular target: SpBbc1
# How it was run: as §1
# SpBzz1-D1 = molecular target: SpBzz1-D1
# How it was run: as §1
# SpBzz1-D2 = molecular target: SpBzz1-D2
# How it was run: as §1
# SpCyk3 = molecular target: SpCyk3
# How it was run: as §1
# SpHof1 = molecular target: SpHof1
# How it was run: as §1
# SpHof1-2 = molecular target: SpHof1-2
# How it was run: as §1
# SpHof1-3 = molecular target: SpHof1-3
# How it was run: as §1
# SpHse1 = molecular target: SpHse1
# How it was run: as §1
# SpLsb1 = molecular target: SpLsb1
# How it was run: as §1
# SpLsb4 = molecular target: SpLsb4
# How it was run: as §1
# SpMyo1 = molecular target: SpMyo1
# How it was run: as §1
# SpNbp2 = molecular target: SpNbp2
# How it was run: as §1
# SpPex13 = molecular target: SpPex13
# How it was run: as §1
# SpRvs167 = molecular target: SpRvs167
# How it was run: as §1
# SpSla1-D1-D2 = molecular target: SpSla1-D1-D2
# How it was run: as §1
# SpSla1-D3 = molecular target: SpSla1-D3
# How it was run: as §1
binder,measurement,setting,value
ISPPASPPPEFDFSK,SPOT peptide array binding signal intensity,AgAbp1,≤ 0
same,SPOT peptide array binding signal intensity,AgBbc1,≤ 0
same,SPOT peptide array binding signal intensity,AgBem1-D1,≤ 0
same,SPOT peptide array binding signal intensity,AgBzz1-D1,≤ 0
same,SPOT peptide array binding signal intensity,AgBzz1-D2,22.5
same,SPOT peptide array binding signal intensity,AgCyk3,≤ 0
same,SPOT peptide array binding signal intensity,AgFus1,4
same,SPOT peptide array binding signal intensity,AgHof1,≤ 0
same,SPOT peptide array binding signal intensity,AgHse1,27.5
same,SPOT peptide array binding signal intensity,AgLsb1,≤ 0
same,SPOT peptide array binding signal intensity,AgLsb4,≤ 0
same,SPOT peptide array binding signal intensity,AgMyo5,781
same,SPOT peptide array binding signal intensity,AgNbp2,≤ 0
same,SPOT peptide array binding signal intensity,AgRvs167,0.333
same,SPOT peptide array binding signal intensity,AgSho1,≤ 0
same,SPOT peptide array binding signal intensity,AgSla1-D1-D2,5
same,SPOT peptide array binding signal intensity,AgSla1-D3,≤ 0
same,SPOT peptide array binding signal intensity,CaAbp1-D1,≤ 0
same,SPOT peptide array binding signal intensity,CaAbp1-D2,1.5
same,SPOT peptide array binding signal intensity,CaBbc1,≤ 0
same,SPOT peptide array binding signal intensity,CaBem1-D1,≤ 0
same,SPOT peptide array binding signal intensity,CaBzz1-D1,≤ 0
same,SPOT peptide array binding signal intensity,CaBzz1-D2,14.5
same,SPOT peptide array binding signal intensity,CaCyk3,≤ 0
same,SPOT peptide array binding signal intensity,CaFus1,≤ 0
same,SPOT peptide array binding signal intensity,CaHof1,1
same,SPOT peptide array binding signal intensity,CaHse1,1
same,SPOT peptide array binding signal intensity,CaLsb1,≤ 0
same,SPOT peptide array binding signal intensity,CaLsb4,≤ 0
same,SPOT peptide array binding signal intensity,CaMyo5,40
same,SPOT peptide array binding signal intensity,CaNbp2,≤ 0
same,SPOT peptide array binding signal intensity,CaRvs167,0.833
same,SPOT peptide array binding signal intensity,CaRvs167-3,≤ 0
same,SPOT peptide array binding signal intensity,CaSho1,≤ 0
same,SPOT peptide array binding signal intensity,CaSla1-D1-D2,≤ 0
same,SPOT peptide array binding signal intensity,CaSla1-D3,1.5
same,SPOT peptide array binding signal intensity,ScAbp1,≤ 0
same,SPOT peptide array binding signal intensity,ScBbc1,≤ 0
same,SPOT peptide array binding signal intensity,ScBem1-D1,≤ 0
same,SPOT peptide array binding signal intensity,ScBzz1-D1,≤ 0
same,SPOT peptide array binding signal intensity,ScBzz1-D2,≤ 0
same,SPOT peptide array binding signal intensity,ScCyk3,≤ 0
same,SPOT peptide array binding signal intensity,ScFus1,≤ 0
same,SPOT peptide array binding signal intensity,ScHof1,≤ 0
same,SPOT peptide array binding signal intensity,ScHse1,≤ 0
same,SPOT peptide array binding signal intensity,ScLsb1,≤ 0
same,SPOT peptide array binding signal intensity,ScLsb2,≤ 0
same,SPOT peptide array binding signal intensity,ScLsb3,≤ 0
same,SPOT peptide array binding signal intensity,ScLsb4,≤ 0
same,SPOT peptide array binding signal intensity,ScMyo3,1120
same,SPOT peptide array binding signal intensity,ScMyo5,428
same,SPOT peptide array binding signal intensity,ScNbp2,≤ 0
same,SPOT peptide array binding signal intensity,ScPex13,≤ 0
same,SPOT peptide array binding signal intensity,ScRvs167,≤ 0
same,SPOT peptide array binding signal intensity,ScSho1,≤ 0
same,SPOT peptide array binding signal intensity,ScSla1-D1-D2,≤ 0
same,SPOT peptide array binding signal intensity,ScSla1-D3,3.5
same,SPOT peptide array binding signal intensity,SpAbp1-D1,≤ 0
same,SPOT peptide array binding signal intensity,SpBbc1,2.5
same,SPOT peptide array binding signal intensity,SpBzz1-D1,≤ 0
same,SPOT peptide array binding signal intensity,SpBzz1-D2,1
same,SPOT peptide array binding signal intensity,SpCyk3,≤ 0
same,SPOT peptide array binding signal intensity,SpHof1,≤ 0
same,SPOT peptide array binding signal intensity,SpHof1-2,0.5
same,SPOT peptide array binding signal intensity,SpHof1-3,≤ 0
same,SPOT peptide array binding signal intensity,SpHse1,6
same,SPOT peptide array binding signal intensity,SpLsb1,≤ 0
same,SPOT peptide array binding signal intensity,SpLsb4,≤ 0
same,SPOT peptide array binding signal intensity,SpMyo1,877
same,SPOT peptide array binding signal intensity,SpNbp2,≤ 0
same,SPOT peptide array binding signal intensity,SpPex13,≤ 0
same,SPOT peptide array binding signal intensity,SpRvs167,≤ 0
same,SPOT peptide array binding signal intensity,SpSla1-D1-D2,1
same,SPOT peptide array binding signal intensity,SpSla1-D3,3
QPPLPSSAPPIPTSH,SPOT peptide array binding signal intensity,AgAbp1,≤ 0
same,SPOT peptide array binding signal intensity,AgBbc1,≤ 0
same,SPOT peptide array binding signal intensity,AgBem1-D1,≤ 0
same,SPOT peptide array binding signal intensity,AgBzz1-D1,35
same,SPOT peptide array binding signal intensity,AgBzz1-D2,≤ 0
same,SPOT peptide array binding signal intensity,AgCyk3,≤ 0
same,SPOT peptide array binding signal intensity,AgFus1,≤ 0
same,SPOT peptide array binding signal intensity,AgHof1,≤ 0
same,SPOT peptide array binding signal intensity,AgHse1,≤ 0
same,SPOT peptide array binding signal intensity,AgLsb1,≤ 0
same,SPOT peptide array binding signal intensity,AgLsb4,≤ 0
same,SPOT peptide array binding signal intensity,AgMyo5,1730
same,SPOT peptide array binding signal intensity,AgNbp2,≤ 0
same,SPOT peptide array binding signal intensity,AgRvs167,≤ 0
same,SPOT peptide array binding signal intensity,AgSho1,≤ 0
same,SPOT peptide array binding signal intensity,AgSla1-D1-D2,≤ 0
same,SPOT peptide array binding signal intensity,AgSla1-D3,≤ 0
same,SPOT peptide array binding signal intensity,CaAbp1-D1,≤ 0
same,SPOT peptide array binding signal intensity,CaAbp1-D2,≤ 0
same,SPOT peptide array binding signal intensity,CaBbc1,≤ 0
same,SPOT peptide array binding signal intensity,CaBem1-D1,8.5
same,SPOT peptide array binding signal intensity,CaBzz1-D1,≤ 0
same,SPOT peptide array binding signal intensity,CaBzz1-D2,2.5
same,SPOT peptide array binding signal intensity,CaCyk3,≤ 0
same,SPOT peptide array binding signal intensity,CaFus1,≤ 0
same,SPOT peptide array binding signal intensity,CaHof1,≤ 0
same,SPOT peptide array binding signal intensity,CaHse1,≤ 0
same,SPOT peptide array binding signal intensity,CaLsb1,≤ 0
same,SPOT peptide array binding signal intensity,CaLsb4,≤ 0
same,SPOT peptide array binding signal intensity,CaMyo5,510
